# Experimental data from PubChem BioAssay (Tox21).
# Several values for one entry are separate records, joined by “and”; a condition that tells them apart may be missing. Identical values can stand only once. Records with an inconclusive call do not appear. Activity calls are given as the source filed them. The call rests on the fitted dose curve; in most records, active means well fitted cell-killing curve with a large enough effect in the repeat runs; inconclusive means weak or mixed curves, or effect the other way; inactive means no such curve, though single readings can be large or run the other way. Non-standard residues stand in square brackets, D forms with d. Residues, ends and D or L forms follow the SMILES beside them. pGlu = O=C1CC[C@@H](C(=O)O)N1
# Test: qHTS assay for identifying genotoxic compounds that show differential cytotoxicity against isogenic chicken DT40 cell lines with known DNA damage response pathways - Rev3 mutant cell line (AID 743014); further: nearly all actives have a fitted effect of over 55% in size
# Settings: chicken DT40 Rev3-/- viability, CellTiter-Glo, 40 h; series mostly up to 68.4 µM; activity, negative = cytotoxicity: at the top concentration
# Description: National Center for Advancing Translational Sciences [NCATS]
# NIH Chemical Genomics Center [NCGC]
# U.S. Environmental Protection Agency [EPA]
# National Institutes of Environmental Health Sciences [NIEHS]
# National Toxicology Program [NTP]
# U.S. Food and Drug Administration [FDA]
# DNA repair pathways play a critical role in cellular homeostasis by repairing DNA damage induced by endogenous processes and xenobiotics. Isogenic chicken DT40 cell lines deficient in different DNA repair pathways can be used to identify genotoxic compounds and aid in characterizing the nature of the DNA damage induced. Two DNA repair-deficient cell lines with disrupted genes, Rad54/Ku70 or Rev3, were used to screen the Tox21 10K compound library. Possible genotoxicity was based on the presence of a significant increase in cytotoxicity in one or more of the DNA repair-deficient cell lines compared to that observed in the parental DNA repair-proficient cell line. CellTiter Glo viability assay (Promega, Madison, WI) was used to measure cell viability in these cells after compound treatment. This assay includes the data from the Rev3 mutant cell line.
# Tox21 Assay Protocol Summary:
# 300 DT40 mutant cells in 5 uL/well were dispensed into white, solid-bottom 1536-well plates using a Multidrop Combi (ThermoFisher Scientific, Waltham, MA) dispenser. After the assay plates were incubated at 37 C/5% CO2 for approximately 0.5 hour, 23 nL of compounds dissolved in DMSO, positive controls or DMSO only was transferred into the assay plate by a pintool work station (Kalypsys, San Diego, CA). The assay plates were incubated at 37 C/5% CO2 for 40 hours. After 5 uL per well of CellTiter-Glo reagent was added into each well of the assay plates, the plates were incubated for 30 min at room temperature and the luminescence intensity of the plates was measured using a ViewLux (PerkinElmer, Shelton, CT) plate reader.
# On the % scale 0 is the no-effect control and ±100 the full control effect; potency means the concentration at half of the fitted maximal effect.
Compound,"activity, negative = cytotoxicity",Potency
NC[C@@H]1O[C@H](O[C@H]2[C@@H](O)[C@H](O[C@@H]3[C@@H](O)[C@H](N)C[C@H](N)[C@H]3O[C@H]3O[C@H](CN)[C@@H](O)[C@H](O)[C@H]3N)O[C@@H]2CO)[C@H](N)[C@@H](O)[C@@H]1O,0.41% (inactive),–
CCCCCCCCCCCCCCCC(=O)O[C@@H]1CC(C)=C(/C=C/C(C)=C/C=C/C(C)=C/C=C/C=C(C)/C=C/C=C(C)/C=C/C2=C(C)C[C@@H](OC(=O)CCCCCCCCCCCCCCC)CC2(C)C)C(C)(C)C1,2.05% (inactive),–
COc1cc(Br)c(C[N+]2(CCOCCC3CCC4CC3C4(C)C)CCOCC2)cc1OC (stereo not given),–,2.66 µM (active)
CN(C)c1ccc(C(=C2C=CC(=[N+](C)C)C=C2)c2c(O)c(S(=O)(=O)[O-])cc3cc(S(=O)(=O)O)ccc23)cc1,–,10.6 µM (active)
CCCCCCC(=O)O[C@H]1CC[C@H]2[C@@H]3CCc4cc(O)ccc4[C@H]3CC[C@]12C,-0.57% (inactive),–
CO[C@H]1C[C@H](O[C@@H]2/C(C)=C/C[C@@H]3C[C@@H](C[C@]4(CC[C@H](C)[C@@H](C5CCCCC5)O4)O3)OC(=O)[C@@H]3C=C(C)/C(=N/O)[C@H]4OC/C(=C\C=C\[C@@H]2C)[C@]43O)O[C@@H](C)[C@@H]1O,-12.3% (inactive),–
O=C(O)C1=C(CSc2nnnn2CS(=O)(=O)O)CS[C@@H]2[C@H](NC(=O)[C@H](O)c3ccccc3)C(=O)N12,12.5% (inactive),–
CO[C@H]1C=CO[C@@]2(C)Oc3c(C)c(O)c4c(O)c(c(/C=N/N5CCN(C6CCCC6)CC5)c(O)c4c3C2=O)NC(=O)/C(C)=C\C=C[C@H](C)[C@H](O)[C@@H](C)[C@@H](O)[C@@H](C)[C@H](OC(C)=O)[C@@H]1C,–,8.41 µM (active)
CC[C@H](C)[C@H](NC(=O)[C@H](Cc1ccccc1)NC(=O)[C@H](C)NC(=O)[C@H](CC(=O)O)NC(=O)[C@H](CCCCN)NC(=O)[C@H](CO)NC(=O)[C@@H]1CCCN1C(=O)[C@@H]1CCC(=O)N1)C(=O)NCC(=O)N[C@@H](CC(C)C)C(=O)N[C@@H](CCSC)C(N)=O ([pGlu]PSKDAFIGLM-NH2),4.75% (inactive),–
CC(=O)Oc1cccc(C(=O)O)c1OC(C)=O,0.639% (inactive),–
c1ccc2c(c1)Sc1ccccc1N2CCN1CCCC1,–,8.41 µM (active)
CCCCCCCCCCCCCCCCCCOP(=O)([O-])OC1CC[N+](C)(C)CC1,-10.2% [at 31.4 µM] (inactive),–
CN1CCc2c(c3ccccc3n2Cc2ccccc2)C1,0.0417% [at 31.4 µM] (inactive),–
CC1(C)C(\C=C/C=C\C=C/C=C2/N(CCCCS(=O)(=O)O)c3ccc4ccccc4c3C2(C)C)=[N+](CCCCS(=O)(=O)[O-])c2ccc3ccccc3c21,–,26.6 µM (active)
CCCCCCCCCCCCCCCCCC(=O)OCC(C)O (stereo not given),2.12% (inactive),–
C[C@@](Cc1ccc(O)c(O)c1)(NN)C(=O)O,–,29.8 µM (active)
C[C@]12CCC(=O)C[C@@H]1CC[C@@H]1[C@@H]2CC[C@]2(C)C=CC[C@@H]12,-1.48% (inactive),–
CC[C@@H](C(=O)O)[C@@H]1O[C@@H]([C@@H](C)[C@H](O)[C@H](C)C(=O)[C@H](CC)[C@H]2O[C@]3(C=C[C@@H](O)[C@]4(CC[C@@](C)([C@H]5CC[C@](O)(CC)[C@H](C)O5)O4)O3)[C@H](C)C[C@@H]2C)[C@@H](C)C[C@@H]1C,–,0.168 µM (active)
CCCCCCCCCCCCOCCCN,3.43% (inactive),–
COc1cc(S(C)=O)ccc1-c1nc2ncccc2[nH]1 (stereo not given),15.1% (inactive),–

Compound,"activity, negative = cytotoxicity",Potency
C[N+]1(C)CCN(CC(O)(c2ccccc2)C2CCCCC2)CC1 (stereo not given),-3.67% (inactive),–
CC(=O)N(CC(C)C(=O)O)c1c(I)cc(I)c(N)c1I (stereo not given),7.78% [at 31.4 µM] (inactive),–
O=C(NNCNNC(=O)c1ccncc1)c1ccncc1,-15% (inactive),–
CCCC(=O)O[C@]1(C(=O)COC(C)=O)CC[C@H]2[C@@H]3C[C@H](F)C4=CC(=O)C=C[C@]4(C)[C@@]3(F)[C@@H](O)C[C@@]21C,–,29.8 µM (active)
CCCCC/C=C\C/C=C\C/C=C\CCCCC(=O)O,-2.88% (inactive),–
C/C1=C2N=C(/C=C3N=C(/C(C)=C4\[N-]C(C(CC(N)=O)C4(C)CCC(=O)NCC(C)OP(=O)([O-])OC4C(CO)OC(n5cnc6cc(C)c(C)cc65)C4O)C4(C)N=C1C(CCC(N)=O)C4(C)CC(N)=O)C(CCC(N)=O)C\3(C)C)C(CCC(N)=O)C/2(C)CC(N)=O.[CH3-].[Co+3] (stereo not given),-24.7% (inactive),–
C=C1C(=C/C=C2\CCC[C@]3(C)[C@@H]([C@H](C)/C=C/[C@H](C)C(C)C)CC[C@@H]23)C[C@@H](O)C[C@@H]1O,–,21.1 µM (active)
COc1cc([C@@H]2c3cc4c(cc3C(O[C@@H]3O[C@@H]5CO[C@@H](C)O[C@H]5[C@H](O)[C@H]3O)C3COC(=O)[C@@H]32)OCO4)cc(OC)c1OP(=O)(O)O (stereo not given in full),–,1.68 µM (active) and 2.37 µM (active)
CC(=O)[C@]1(O)Cc2c(O)c3c(c(O)c2[C@@H](O[C@H]2C[C@H](N)[C@H](O)[C@H](C)O2)C1)C(=O)c1c(O)cccc1C3=O,–,0.0188 µM (active)
O=C1NCCN1c1ncc([N+](=O)[O-])s1,7.17% [at 31.4 µM] (inactive),–
C[C@H]1[C@@H](OC(=O)CCC(=O)O)O[C@@H]2OC3(C)CC[C@H]4[C@H](C)CC[C@@H]1[C@@]24OO3,–,0.188 µM (active)
C=CCN1CCCC1CNC(=O)c1cc(S(N)(=O)=O)cc(OC)c1OC (stereo not given),2.12% (inactive),–
CC(=O)OC[C@H]1O[C@@H](O[C@H]2[C@H](O)[C@@H](OC(=O)c3ccccc3C(=O)O)[C@H](O)O[C@@H]2COC(C)=O)[C@H](O)[C@@H](OC(=O)c2ccccc2C(=O)O)[C@@H]1O,6.32% (inactive),–
CCCCCCCN(CC)CCCC(O)c1ccc(NS(C)(=O)=O)cc1 (stereo not given),–,26.6 µM (active)
O=C(CCCN1CCC(C(=O)c2ccc(F)cc2)CC1)c1ccc(F)cc1,–,3.76 µM (active)
O=[n+]1ccn([O-])c2ccccc21,6.11% (inactive),–
Cc1c(N)nc(C(CC(N)=O)NCC(N)C(N)=O)nc1C(=O)NC(C(=O)NC(C)C(O)C(C)C(=O)NC(C(=O)NCCc1nc(-c2nc(C(=O)NCCCN[C@@H](C)c3ccccc3)cs2)cs1)C(C)O)C(O[C@@H]1O[C@@H](CO)[C@@H](O)[C@H](O)[C@@H]1O[C@H]1O[C@H](CO)[C@@H](O)[C@H](OC(N)=O)[C@@H]1O)c1cnc[nH]1 (stereo not given in full),–,0.944 µM (active)
CN1[C@@H]2CCC[C@H]1CC(NC(=O)c1nn(C)c3ccccc13)C2 (stereo not given in full),-0.404% (inactive),–
CN1c2cc(O)c(N=NC(N)=O)cc2CC1S(=O)(=O)O (stereo not given),6.63% (inactive),–
OCCO[C@@H]1[C@@H](O)[C@H](O)[C@@H](CO)O[C@@H]1O,0.841% (inactive),–
